According to PubChem BioAssay (NCATS):
Inconclusive results are not listed. A call without a number means that no potency is given here. A number with no mark means an inactive call. The source made the active and inactive calls. Calls follow the shape of the dose curve; as a rule, active = well fitted inhibition curve with a large enough effect; inconclusive = small, poorly fitted or top-dose-only effect; inactive = flat fitted curve, though single readings scatter.

target: Calcium and integrin-binding protein 1 (Homo sapiens) (UniProt Q99828); test: Primary qHTS for Identification of Calcium Integrin Binding Protein 1 (CIB1) Competitor (AID 1508620); details: CIB1-GST / FITC-alphaIIb peptide fluorescence polarization; series mostly up to 57.7 µM;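 also: GST tagged CIB1 binding a fluorescein labelled alphaIIb integrin peptide tracer; top concentration of the series differs between compounds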
Sequence (Q99828 whole entry, looked up): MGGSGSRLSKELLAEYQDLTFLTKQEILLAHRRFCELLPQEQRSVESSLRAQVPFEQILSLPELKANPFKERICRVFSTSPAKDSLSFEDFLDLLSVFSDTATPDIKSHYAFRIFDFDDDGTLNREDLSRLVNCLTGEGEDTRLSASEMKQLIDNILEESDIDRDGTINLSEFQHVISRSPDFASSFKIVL
In short: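 CIB1-GST (1 uM final) and compound incubated 15 min at room temperature before adding FITC-alphaIIb peptide tracer (100 nM final). Competition for binding read by fluorescence polarization (ex 480, em 540) after another 15 min at room temperature.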

| SMILES | Potency | activity change, negative = inhibition |
| --- | --- | --- |
| CCNC(=O)c1noc(-c2cc(C(C)C)c(O)cc2O)c1-c1ccc(CN2CCOCC2)cc1 | inactive |  |
| CC=C(C(=CC)c1ccc(O)cc1)c1ccc(O)cc1 | inactive |  |
| CC(C)[C@H](O)C(=O)N[C@@H](C)C(=O)N[C@@H]1C(=O)N(C)CCc2ccccc21 | inactive |  |
| COc1cc([C@@H]2c3cc4c(cc3[C@@H](O[C@@H]3O[C@@H]5CO[C@@H](C)O[C@@H]5[C@H](O)[C@@H]3O)[C@H]3COC(=O)[C@H]23)OCO4)cc(OC)c1O | inactive |  |
| CN1CCC(COc2cnc(-c3cccc(Cn4nc(-c5cccc(C#N)c5)ccc4=O)c3)nc2)CC1 | inactive |  |
| CN1[C@H]2CC[C@H]1CC(OC(=O)c1c[nH]c3ccccc13)C2 (stereo not given in full) | inactive |  |
| CC=C1C2C=C(C)CC1(N)c1ccc(=O)[nH]c1C2 (stereo not given) | inactive |  |
| CC(O)=C(C#N)C(=O)Nc1ccc(C(F)(F)F)cc1 | inactive |  |
| Cn1cc(-c2ccc3nnc(Sc4ccc5ncccc5c4)n3n2)cn1 | inactive |  |
| N#CC(=C1Nc2ccccc2S1)c1ccnc(OCc2ccc(CN3CCOCC3)cc2)n1 | inactive |  |
| CC(C)n1c(C=C[C@H](O)C[C@H](O)CC(=O)O)c(-c2ccc(F)cc2)c2ccccc21 | inactive |  |
| CCOC(=O)c1c(CSc2ccccc2)n(C)c2cc(Br)c(O)c(CN(C)C)c12 | inactive |  |
| O=C(NC[C@H](O)CO)c1ccncc1Nc1ccc(I)cc1F | inactive |  |
| CC(C)C[C@@H](N)[C@H](O)C(=O)N[C@H](C(=O)N[C@H](C(=O)N[C@@H](CC(=O)O)C(=O)O)C(C)C)C(C)C | inactive |  |
| OC1CCC(Nc2ncc3nc(Nc4c(F)cc(F)cc4F)n([C@@H]4CCOC4)c3n2)CC1 (stereo not given in full) | inactive |  |
| CN(C)c1ccc(-c2nc3ncc(Cl)c(N4CCN(CC(=O)Nc5nccs5)CC4)c3[nH]2)cc1 | inactive |  |
| COC1CCC(C(=O)c2ccc3nc4c(cc3c2)CCCO4)CC1 (stereo not given) | inactive |  |
| CC[C@H]1OC(=O)[C@H](C)[C@@H](O[C@H]2C[C@@](C)(OC)[C@@H](O)[C@H](C)O2)[C@H](C)[C@@H](O[C@@H]2O[C@H](C)C[C@H](N(C)C)[C@H]2O)[C@](C)(O)C[C@H](C)C(=NOCOCCOC)[C@H](C)[C@@H](O)[C@]1(C)O | inactive |  |

| SMILES | Potency | activity change, negative = inhibition |
| --- | --- | --- |
| O=C(c1ccc(C(=O)N2CCC(N3CCCC3)CC2)c(Nc2ccccc2)c1)N1CCC(N2CCCC2)CC1 | inactive |  |
| COc1c(C)c2c(c(O)c1CC=C(C)CCC(=O)OCCN1CCOCC1)C(=O)OC2 | inactive |  |
| O=[N+]([O-])c1ccc(Nc2ccccc2-c2ccccc2)c2nonc12 | inactive |  |
| Cc1ccccc1-n1c(Cn2nc(-c3cccc(O)c3)c3c(N)ncnc32)nc2cccc(C)c2c1=O | inactive |  |
| CNC(=O)c1c(-c2ccc(F)cc2)oc2cc(N(CCO)S(C)(=O)=O)c(C3CC3)cc12 | inactive |  |
| CCc1cccc(CC)c1NC(=O)N1Cc2[nH]nc(NC(=O)c3ccc(N4CCN(C)CC4)cc3)c2C1 | inactive |  |
| Cc1ccc(C2=Nc3ccc(Cl)cc3OC2)cc1 | inactive |  |
| N#CC(c1ccnc(NCCc2cccnc2)n1)c1nc2ccccc2s1 (stereo not given) | inactive |  |
| CN[C@H]1[C@@H](O[C@@H]2[C@H](O[C@@H]3[C@@H](O)[C@@H](O)[C@@H](N=C(N)N)[C@@H](O)[C@@H]3N=C(N)N)O[C@H](C)[C@@]2(O)C=O)O[C@@H](CO)[C@@H](O)[C@H]1O |  | -2.24% [at 12.4 µM] |
| CCNC(=O)Nc1ccc(Oc2ncnc(N)c2C=NOC)cc1Cl | inactive |  |
| COc1cc2c(cc1Cc1cccc(Cl)c1F)c(=O)c(C(=O)O)cn2[C@H](CO)C(C)C | inactive |  |
| CO[C@H]1/C=C\O[C@@]2(C)Oc3c(C)c(O)c4c(O)c(c5c(nc6cc(C)ccn65)c4c3C2=O)NC(=O)C(C)=CC=C[C@H](C)[C@H](O)[C@@H](C)[C@@H](O)[C@@H](C)[C@H](OC(C)=O)[C@H]1C | inactive |  |
| O=c1[nH]nc(OCCCc2ccc(Cl)cc2)c(NCc2cccnc2)c1Br | inactive |  |
| O=C1C(CCC(O)c2ccc(F)cc2)C(c2ccc(O)cc2)N1c1ccc(F)cc1 (stereo not given) | inactive |  |
| C[C@@H]1[C@H](C)CC[C@]2(C(=O)O)CC[C@]3(C)C(=CC[C@@H]4[C@@]5(C)CC[C@H](O)C(C)(C)[C@H]5CC[C@]43C)[C@@H]12 | inactive |  |
| CC[C@H](C)C(=O)O[C@H]1C[C@H](O)C=C2C=C[C@H](C)[C@H](CC[C@@H](O)C[C@@H](O)CC(=O)O)[C@H]21 | inactive |  |
| CC(=O)Nc1cccc(-n2c(=O)n(C3CC3)c(=O)c3c(Nc4ccc(I)cc4F)n(C)c(=O)c(C)c32)c1 | inactive |  |
